Screens as filed in PubChem.
Shown are actives, neighbours in structure and some others; about 21% of the full set was active somewhere.
ClpP mod: qHTS Assay for Activators of ClpP; actives 1.9% (n = 340,000); Potency, µM (top dose mostly 57.5 µM), for the others: top-dose activity change, negative = active; purified B. subtilis ClpP, FRET peptide cleavage, 20 min; active = well fitted falling curve with a large enough effect; inconclusive = small, poorly fitted or top-dose-only effect; inactive = no such curve, though single readings can be large or run the other way; also: potency is read from the fitted curve at half-maximal effect; the source files actives as falling curves though it sought activators and does not explain the sign; nearly all actives have a fitted effect of over 65% in size
Target sequence (P80244 whole entry, looked up): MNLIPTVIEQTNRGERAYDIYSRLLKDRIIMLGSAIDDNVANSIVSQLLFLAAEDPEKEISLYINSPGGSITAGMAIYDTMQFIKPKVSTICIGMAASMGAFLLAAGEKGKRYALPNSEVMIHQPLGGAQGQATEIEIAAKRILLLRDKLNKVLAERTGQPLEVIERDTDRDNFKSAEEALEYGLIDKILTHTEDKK
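FRET quenching reversal measured ClpP activation: 10 microg/mL B. subtilis ClpP at pH 8 with the FRET-FV decapeptide, read at 430 nm after 320 nm excitation. The 20-min minus 0-min signal was scaled between DMSO/no-enzyme wells and ADEP (5.8 microM final).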
D3 antag: antagonists of human D3 dopamine receptor; P35462; max response, negative = inhibition, %; actives 2.5% (n = 360,000); D3R cells, DiscoveRx beta-arrestin luminescence, antagonist mode; stronger effect = lower value; in the data active = max response below about -50%; inconclusive = no clear call, values can overlap the other calls; also: % is scaled to controls: 0 for no effect and ±100 for the full control effect
Target sequence (P35462 whole entry, looked up): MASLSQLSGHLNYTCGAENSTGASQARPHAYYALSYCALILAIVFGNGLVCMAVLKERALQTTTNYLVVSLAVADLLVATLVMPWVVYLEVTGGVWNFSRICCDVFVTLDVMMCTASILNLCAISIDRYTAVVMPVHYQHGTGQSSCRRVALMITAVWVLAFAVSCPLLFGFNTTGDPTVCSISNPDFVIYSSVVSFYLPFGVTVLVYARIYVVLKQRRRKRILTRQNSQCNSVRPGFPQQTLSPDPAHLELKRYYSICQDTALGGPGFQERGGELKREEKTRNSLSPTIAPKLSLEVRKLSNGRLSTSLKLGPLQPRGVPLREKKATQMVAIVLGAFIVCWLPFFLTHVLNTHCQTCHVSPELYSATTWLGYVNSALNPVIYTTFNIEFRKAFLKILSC
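Cells plated overnight at 1500 cells/well, then exposed to library compounds with dopamine controls for 90 minutes at 37 degrees C. DiscoveRx reagent added for 30–60 minutes at room temperature; luminescence read, quantitative HTS format.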
TDP1 cell noCPT: qHTS for Inhibitors of human tyrosyl-DNA phosphodiesterase 1 (TDP1): qHTS in cells in absence of CPT | DT40 Tdp1-/- hTDP1 cells, no CPT, ATP luminescence, 48 h | Potency, µM (doses to about 46.2 µM), inactives show at the top dose activity change, negative = growth inhibition, hits mostly inhibitors | actives 15% (n = 420,000) | AID 686978, 2013; also: potency is read from the fitted curve at half-maximal effect; % is scaled to controls: 0 for no effect and ±100 for the full control effect; nearly all actives have a fitted effect of over 55% in size
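Cells were dispensed at 400 per well, compounds added by pin tool, plates incubated ≥48 hr at 37 °C, then CellTiter-Glo added for 30 min at room temperature before luminescence reading. Line: DT40 Tdp1-/- complemented with hTDP1; camptothecin omitted.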
IL1B secr inh: inflammasome signaling inhibition, IL-1 beta readout; activity change, % at 57.5 µM; THP-1 LPS/ATP IL-1B secretion, AlphaLISA, 16 h; stronger effect = lower value; actives 4.7% (n = 360,000); in the data active = activity change below about -50%; inconclusive = mostly about -30% to -49%; also: % is scaled to controls: 0 for no effect and ±100 for the full control effect
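Secreted IL-1B measured by AlphaLISA bead assay after 16 h compound exposure of THP-1 cells; compounds (final up to 57.5 uM) added 1 h before LPS (250 ng/mL) and ATP (1.25 mM) stimulation; lower signal means less secretion.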
D3 ag: activates the human D3 dopamine receptor; P35462; D3R DiscoveRx beta-arrestin cells, luminescence, 90 min; max activation, %; actives 0.58% (n = 410,000); in the data active = max activation above about 30%; also: 0% is about no effect
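Agonist-mode cell screen: cells plated at 1500/well and incubated overnight at 37 °C, then exposed to library compounds for 90 min at 37 °C. Detection reagent was added for 30–60 min at room temperature, and luminescence was read.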
TDP1 cell CPT: DT40-hTDP1 cell growth loss with CPT; chicken DT40 Tdp1-/-;hTDP1 cells + 20 nM CPT, ATP luminescence, 48 h; Potency, µM (series often up to 46.2 µM), without a hit: top-dose activity change, negative = growth inhibition, actives largely listed as inhibitors; actives 12% (n = 420,000); also: potency is read from the fitted curve at half-maximal effect; % is scaled to controls: 0 for no effect and ±100 for the full control effect; nearly all actives have a fitted effect of over 55% in size
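Cell growth measured by CellTiter-Glo luminescence after a minimum 48 h, 37 C compound exposure with 20 nM CPT in Tdp1-knockout DT40 cells stably expressing hTDP1, seeded 400/well; qHTS titration format.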
Active calls of the source: *; ? = inconclusive; . = no result given; [ ] = another dose, or the depositor's remark. Unless noted, calls follow the shape of the dose curve; as a rule, active = well fitted inhibition curve with a large enough effect; inconclusive = small, poorly fitted or top-dose-only effect; inactive = flat fitted curve, though single readings scatter.

SMILES | ClpP mod | D3 antag | TDP1 cell noCPT | IL1B secr inh | D3 ag | TDP1 cell CPT
O=C(Cc1ccccc1F)N1CCN(S(=O)(=O)c2ccc(Cl)cc2)CC1 | 1% | 12 | -10% | 15 | 2 | ?
Fc1ccccc1Nc1ncnc2c1nc1n2CCCCC1 | -2% | . | ? | . | 2 | ?
COc1cc(OC)cc(-c2nnc(NC(=O)CCS(=O)(=O)c3ccccc3)o2)c1 | -22% | 0 | 16µM* | -72* | -2 | ?
CCOC(=O)C1(Cc2ccc(OC)cc2)CCN(C(=O)c2ccoc2C)CC1 | -2% | -4 | ? | -5 | 3 | ?
Cc1cc(C)c(OCC(=O)Nc2ccc(S(=O)(=O)N3CCCC3)cc2)c(C)c1 | 1% | 4 | ? | -29 | 1 | ?
COc1ccccc1CN(Cc1nc2ccccc2c(=O)[nH]1)C(=O)Nc1cccc(C)c1 | -1% | -5 | 3.7µM* | -5 | -9 | 3.3µM*
Cc1ccc(N2C(=O)C(NC(=O)c3ccccc3F)(C(F)(F)F)C3=C2CC(C)(C)CC3=O)cc1 (stereo not drawn) | -2% | -4 | ? | -13 | -5 | ?
CC1(C)CC2CN(C(=O)Cc3ccccc3)C(C)(C2)C1 (stereo not drawn) | 1% | -25 | 16µM* | -2 | -3 | ?
COc1ccccc1N(C)S(=O)(=O)c1ccc(C(=O)OCC(=O)N2CCC2)cc1 | . | 10 | ? | 33 | 9 | ?
CCOC(=O)C1=C[C@@H](C2CCCC2)N(S(=O)(=O)c2ccc([N+](=O)[O-])cc2)[C@H]1c1ccccc1 | -1% | 27 | 12µM* | 24 | 16 | 21µM*
Cc1ccccc1-c1nc(CN2CCC(C(=O)NC3CC3)CC2)c(C)o1 | -1% | -1 | 1% | -11 | -8 | -6%
O=C(Cc1cccs1)OCC(=O)c1ccco1 | -11% | 15 | -16% | 0 | 4 | -14%
COc1cccc(-c2cncnc2NCc2ccc(OC)cc2OC)c1 | . | . | 16µM* | . | . | ?
O=C(COC(=O)c1ccccc1O)Nc1cccc(S(=O)(=O)NC2=NCCCCC2)c1 | . | -1 | ? | 13 | 7 | ?
O=C(CCCn1c(=O)[nH]c2ccccc2c1=O)N1CCN(c2ccccn2)CC1 | -12% | 12 | -16% | -6 | -2 | -13%
c1cc(-c2cnc3cccnn23)c2cccnc2c1 | 4% | 2 | ? | -25 | -10 | 9.2µM*
Cc1cc(C)c2[nH]c(=O)c(C(c3nnnn3Cc3ccc4c(c3)OCO4)N3CCC(C)CC3)cc2c1 (stereo not drawn) | -17% | 17 | 16µM* | -22 | 0 | ?
CCc1cc2c(CN3CCN(C)CC3)cc(=O)oc2cc1O | ? | ? | -18% | 36 | 2 | 1%
O=S1(=O)N=C(Nc2ccc(O)cc2)c2ccccc21 | -2% | -2 | 5% | -15 | 2 | 5%
O=C(CCc1ccc(S(=O)(=O)N2CCOCC2)cc1)Nc1ccccc1F | 1% | 5 | -29% | 2 | 0 | -5%
COC(=O)c1ccc(Oc2nc3c(c(=O)n(C)c(=O)n3C)n2CCC(C)C)cc1 | 26% | 61 | 23µM* | 2 | 3 | ?
CCCCC1CC2=C(C(=O)OC(C)(C)O2)C(c2cccc3ccccc23)O1 (stereo not drawn) | -1% | 0 | 23µM* | -23 | 9 | ?
CCCCN(C(=O)C1CC(=O)N(Cc2ccc(C)cc2)C1)c1c(N)n(CCCC)c(=O)[nH]c1=O (stereo not drawn) | 22µM* | 13 | -6% | -3 | 1 | -5%
COc1ccc(NC(=O)N2CC[C@@]3(CCCNC3)C2)cc1 | . | . | -21% | . | . | -20%
CCOC(=O)c1sc(N(Cc2ccccc2)C(=O)CSc2nnc(C3CC3)n2N)nc1C | -3% | ? | ? | -14 | 0 | ?
SMILES | ClpP mod | D3 antag | TDP1 cell noCPT | IL1B secr inh | D3 ag | TDP1 cell CPT
Cn1c(=O)c2c(-c3ccccc3)n(-c3ccccc3F)cc2n(C)c1=O | ? | 35 | 13µM* | -12 | 8 | 15µM*
Cc1cccc(CNC(=O)C2CCC(=O)N(CC3CCCCC3)C2)c1 (stereo not drawn) | 1% | 24 | ? | 6 | 9 | ?
COC(=O)CN1C(=O)[C@H]2[C@@H](c3ccc(C)o3)N3C(=O)CN(Cc4ccccn4)C(=O)[C@@]3(Cc3ccccc3)[C@H]2C1=O | -1% | 39 | -7% | 7 | 39* | 10%
CC(C)(C)C(=O)N1CCC(O)(CS(=O)(=O)c2ccc(Cl)c(Cl)c2)CC1 | 1% | -9 | -23% | -7 | -18 | -10%
Cc1cn([C@H]2C[C@H](O)[C@@H](/C=C/C(=O)NCCc3ccc(S(N)(=O)=O)cc3)O2)c(=O)[nH]c1=O | -4% | 26 | 13% | -22 | 1 | 4%
O=C(CN1C(=O)/C(=C\c2ccc(F)cc2)Oc2ccccc21)N1CCN(c2ccccn2)CC1 | 22µM* | 43 | ? | 16 | 4 | ?
CCN(CC)c1ccc(NC(=O)CN2C(=O)CSc3ncccc32)c(C)c1 | 0% | 10 | 7.3µM* | 11 | 0 | 5.2µM*
COc1ccc2c(c1)NC(c1cccnc1)=NC(c1ccc(F)cc1)=N2 | 0% | . | 9.2µM* | . | -2 | 15µM*
CCOc1ccc2nc(N3CCCC(C(=O)Nc4cc(Cl)c(OC)cc4OC)C3)sc2c1 (stereo not drawn) | -2% | . | 13µM* | . | 5 | 18µM*
CC(C)CS(=O)(=O)c1oc(-c2ccc(F)cc2)nc1S(=O)(=O)c1ccccc1 | -9% | . | 0.46µM* | . | -19 | 0.41µM*
Cc1cccc(-c2nc3cc(NC(=O)c4ccc(OCC(C)C)cc4)ccc3o2)c1 | ? | . | ? | . | 6 | ?
CC(C)n1c(SCC(=O)N2c3ccccc3Sc3ccccc32)nc2c1c(=O)n(C)c(=O)n2C | 1% | -18 | 16µM* | -28 | 5 | 21µM*
CCN(C[C@H]1N[C@@](Cc2ccccc2)(C(=O)OC)[C@H]2C(=O)N(C)C(=O)[C@@H]12)C(=O)Nc1ccc(C(F)(F)F)cc1 | 0% | 5 | ? | -1 | -4 | 16µM*
O=C(NC(=S)N1CCCC(C(F)(F)F)C1)c1ccc(F)cc1 (stereo not drawn) | . | -26 | 23µM* | -23 | -2 | 18µM*
Cc1ccc(S(=O)(=O)n2nc(-c3ccccc3)nc2NCc2ccc(Cl)cc2)cc1 | -2% | . | ? | . | 1 | ?
